According to the supplement of paper PMC8877412:
Where a name gives a salt, the structure may show the parent alone. ± gives the uncertainty stated by the source.

Each compound was assayed on NCC-PMP1-C1 (assay: cell viability relative to DMSO control; higher = less growth inhibition). Conditions: 10 µM; 72 h.
Experimental: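 NCC-PMP1-C1 pseudomyxoma peritonei cells were seeded in 384-well plates coated with Matrigel and MEF (1e4 cells). Viability was read after 72 h by CCK-8 and expressed as % of the DMSO control, mean ± SD of duplicates.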

Row | Compound | cell viability [%]
1 | O=C(CCCCCCC(=O)Nc1ccccc1)NO [Vorinostat (SAHA, MK0683)] | 27.7 ± 2.2
2 | O=C(O)CCCN1CCC(O[C@@H](c2ccc(Cl)cc2)c2ccccn2)CC1 [Bepotastine Besilate] | 2.73 ± 16
3 | CC(C)(OCc1nn(Cc2ccccc2)c2ccccc12)C(=O)O [Bindarit] | 104 ± 7.1
4 | S=c1[nH]cnc2nc[nH]c12 [Mercaptopurine (6-MP)] | -6.45
5 | CC/C(=C(/CC)c1ccc(O)cc1)c1ccc(O)cc1 [Diethylstilbestrol] | 121.2 ± 0.53
6 | COc1c2ccoc2cc2oc(=O)ccc12 [Bergapten] | 87.3 ± 5
7 | Cc1ccc(F)c(NC(=O)Nc2ccc(-c3cccc4[nH]nc(N)c34)cc2)c1 [Linifanib (ABT-869)] | 45.2 ± 6.3
8 | Cc1nc(Nc2ncc(C(=O)Nc3c(C)cccc3Cl)s2)cc(N2CCN(CCO)CC2)n1 [Dasatinib] | 26.3 ± 4.4
9 | C#Cc1cccc(Nc2ncnc3cc(OCCOC)c(OCCO)cc23)c1 | 49.1 ± 7.9
10 | CS(=O)(=O)CCNCc1ccc(-c2ccc3ncnc(Nc4ccc(OCc5cccc(F)c5)c(Cl)c4)c3c2)o1 | 51.2 ± 7.9
11 | Nc1ncn([C@H]2C[C@H](O)[C@@H](CO)O2)c(=O)n1 [Decitabine] | 95.2 ± 0.53
12 | Fc1ccc(C(c2ccc(F)cc2)N2CCN(C/C=C/c3ccccc3)CC2)cc1 [Flunarizine 2HCl] | 99.6 ± 22
13 | Clc1ccc(C(c2ccccc2Cl)C(Cl)Cl)cc1 (stereo not given) [Mitotane] | 106.8 ± 1
14 | NCC(=O)CCC(=O)O [5-Aminolevulinic acid HCl] | 102.7 ± 0.67
15 | Cc1nc(NC(=O)N2CCC[C@H]2C(N)=O)sc1-c1ccnc(C(C)(C)C(F)(F)F)c1 [Alpelisib] | 56.6 ± 3
16 | CS(=O)(=O)CCNCc1ccc(-c2ccc3ncnc(Nc4ccc(OCc5cccc(F)c5)c(Cl)c4)c3c2)o1 [Lapatinib] | 50.4 ± 2.3
17 | CC1=C(/C=C/C(C)=C/C=C/C(C)=C/C(=O)O)C(C)(C)CCC1 [Tretinoin] | 129 ± 16
18 | O=c1[nH]cc(F)c(=O)[nH]1 [Fluorouracil (5-Fluoracil, 5-FU)] | 86.7 ± 7.5
19 | COC(=O)C[C@](O)(CCCC(C)(C)O)C(=O)O[C@@H]1C(OC)=C[C@]23CCCN2CCc2cc4c(cc2[C@H]13)OCO4 [Homoharringtonine] | -1.02 ± 0.42
20 | COc1cccc2c1C(=O)c1c(O)c3c(c(O)c1C2=O)C[C@@](O)(C(C)=O)C[C@@H]3O[C@H]1C[C@H](N)[C@H](O)[C@H](C)O1 [Daunorubicin HCl] | -1.33 ± 0.2

Row | Compound | cell viability [%]
21 | CN1CCN(c2ccc(C(=O)Nc3n[nH]c4ccc(Cc5cc(F)cc(F)c5)cc34)c(NC3CCOCC3)c2)CC1 [Entrectinib (RXDX-101)] | -0.545 ± 0.059
22 | Cc1cccc(N(C)C(=S)Oc2ccc3ccccc3c2)c1 [Tolnaftate] | 101 ± 19
23 | CO[C@H]1C[C@@H]2CC[C@@H](C)[C@@](O)(O2)C(=O)C(=O)N2CCCC[C@H]2C(=O)O[C@H]([C@H](C)C[C@@H]2CC[C@@H](OC(=O)C(C)(CO)CO)[C@H](OC)C2)CC(=O)[C@H](C)/C=C(\C)[C@@H](O)[C@@H](OC)C(=O)[C@H](C)C[C@H](C)/C=C/C=C/C=C/1C | 155 ± 67
24 | C#CCC(Cc1cnc2nc(N)nc(N)c2n1)c1ccc(C(=O)N[C@@H](CCC(=O)O)C(=O)O)cc1 (stereo not given in full) [Pralatrexate] | 104 ± 9.8
25 | Cc1[nH]c(/C=C2\C(=O)Nc3ccccc32)c(C)c1CCC(=O)O [Orantinib (TSU-68, SU6668)] | 115 ± 2.1
26 | CCS(=O)(=O)N1CCN(c2ccc(Nc3ncc(C(N)=O)c(NC4CC4)n3)cc2)CC1 | 71.8 ± 3.5
27 | Nc1ccn([C@@H]2O[C@H](CO)[C@@H](O)[C@@H]2O)c(=O)n1 [Cytosine β-D-arabinofuranoside hydrochloride] | 74.2 ± 10
28 | Nc1nnc(-c2cccc(Cl)c2Cl)c(N)n1 [Lamotrigine] | 102.9 ± 0.8
29 | COc1cc2ncnc(Nc3ccc(F)c(Cl)c3)c2cc1OCCCN1CCOCC1 [Gefitinib(ZD1839)] | 85.16 ± 0.73
30 | O=C(c1ccc(OCCN2CCCCC2)cc1)c1c(-c2ccc(O)cc2)sc2cc(O)ccc12 [Raloxifene HCl] | 92.9 ± 5.5
31 | CNC(=O)c1cc(Oc2ccc(NC(=O)Nc3ccc(Cl)c(C(F)(F)F)c3)c(F)c2)ccn1 [Regorafenib (BAY 73-4506)] | 147 ± 11
32 | COc1cc2nccc(Oc3ccc(NC(=O)Nc4cc(C)on4)c(Cl)c3)c2cc1OC [Tivozanib (AV-951)] | 60.7 ± 11
33 | CNC(=O)c1ccccc1Sc1ccc2c(/C=C/c3ccccn3)n[nH]c2c1 [Axitinib] | 61.27 ± 0.13
34 | Cc1ccc(NC(=O)c2ccc(CN3CCN(C)CC3)cc2)cc1Nc1nccc(-c2cccnc2)n1 [Imatinib Mesylate (STI571)] | 75.2 ± 4.4
35 | Nc1nc(Cl)nc2c1ncn2[C@@H]1O[C@H](CO)[C@@H](O)[C@@H]1F [Clofarabine] | 112 ± 5.7
36 | CO[C@H]1C[C@@H]2CC[C@@H](C)[C@@](O)(O2)C(=O)C(=O)N2CCCC[C@H]2C(=O)O[C@H]([C@H](C)C[C@@H]2CC[C@@H](OCCO)[C@H](OC)C2)CC(=O)[C@H](C)/C=C(\C)[C@@H](O)[C@@H](OC)C(=O)[C@H](C)C[C@H](C)/C=C/C=C/C=C/1C [Everolimus (RAD001)] | 83.3 ± 7.4
37 | O=C(CCBr)N1CCN(C(=O)CCBr)CC1 [Pipobroman-D8] | 84 ± 7.7
38 | O=C(O)C1=CO[C@@H](O[C@@H]2O[C@H](CO)[C@@H](O)[C@H](O)[C@H]2O)[C@@H]2C(CO)=CC[C@H]12 [Geniposidic acid] | 97.1 ± 2.2
39 | Cc1cc(Nc2ncc(Cl)c(Nc3ccccc3S(=O)(=O)C(C)C)n2)c(OC(C)C)cc1C1CCNCC1 [Ceritinib (LDK378)] | -3.34 ± 0.36
40 | Cc1nc(Nc2ncc(C(=O)Nc3c(C)cccc3Cl)s2)cc(N2CCN(CCO)CC2)n1 [Dasatinib Monohydrate] | 41.1 ± 8.4
